Source: PubChem BioAssay (NCATS)
Records with an inconclusive call do not appear. The source made the active and inactive calls. Unless noted, the call rests on the fitted dose curve.

Assays:
[1] = target: Glucocorticoid receptor (Homo sapiens) (UniProt P04150); assay: qHTS assay for small molecule agonists of glucocorticoid receptor signaling (AID 588532; active means well fitted curve in the direction sought with a large enough effect in the signal ratio, with a control signal flat; the % refers to the signal ratio;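 further: 100% = dexamethasone at 0.1 µM and 0% = DMSO only wells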); settings: HeLa MMTV-bla, beta-lactamase ratio, agonist, 18 h; activation: stronger effect = higher value, percent of dexamethasone control, DMSO zero
Glucocorticoid receptor (Homo sapiens), sequence (P04150 whole entry, looked up): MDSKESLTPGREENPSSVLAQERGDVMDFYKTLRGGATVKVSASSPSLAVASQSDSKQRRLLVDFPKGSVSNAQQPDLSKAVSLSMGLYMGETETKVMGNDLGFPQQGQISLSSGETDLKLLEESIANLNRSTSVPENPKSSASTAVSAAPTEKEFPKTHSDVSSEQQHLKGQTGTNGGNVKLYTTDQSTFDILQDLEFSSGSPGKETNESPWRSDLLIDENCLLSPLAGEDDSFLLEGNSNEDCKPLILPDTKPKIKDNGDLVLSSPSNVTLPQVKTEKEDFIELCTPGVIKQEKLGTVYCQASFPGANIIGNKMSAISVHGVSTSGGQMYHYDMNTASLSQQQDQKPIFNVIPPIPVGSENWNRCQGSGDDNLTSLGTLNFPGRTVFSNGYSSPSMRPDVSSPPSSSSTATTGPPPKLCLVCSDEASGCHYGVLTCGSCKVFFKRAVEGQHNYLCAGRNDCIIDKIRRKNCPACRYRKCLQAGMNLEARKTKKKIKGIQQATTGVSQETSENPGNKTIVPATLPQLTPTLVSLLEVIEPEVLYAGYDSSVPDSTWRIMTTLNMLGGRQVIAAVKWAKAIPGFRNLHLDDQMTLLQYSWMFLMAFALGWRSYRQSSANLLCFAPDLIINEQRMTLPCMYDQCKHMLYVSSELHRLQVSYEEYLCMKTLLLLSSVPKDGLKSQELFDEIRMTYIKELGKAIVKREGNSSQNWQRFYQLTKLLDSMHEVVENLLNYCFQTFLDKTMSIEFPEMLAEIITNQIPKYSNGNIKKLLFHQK
Procedure, shortened: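 Titration series, up to 92 uM, applied to GRE-bla HeLa cells for 18 h at 37 C. Detection by CCF4 FRET substrate after 2 h at RT.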

[2] = target: Peroxisome proliferator-activated receptor delta (Homo sapiens) (UniProt Q03181); assay: qHTS assay for small molecule agonists of peroxisome proliferator-activated receptor delta signaling (AID 588534);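 further: 0% = DMSO basal wells and 100% = positive control agonist at 10 µM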
Peroxisome proliferator-activated receptor delta (Homo sapiens), sequence (Q03181 whole entry, looked up): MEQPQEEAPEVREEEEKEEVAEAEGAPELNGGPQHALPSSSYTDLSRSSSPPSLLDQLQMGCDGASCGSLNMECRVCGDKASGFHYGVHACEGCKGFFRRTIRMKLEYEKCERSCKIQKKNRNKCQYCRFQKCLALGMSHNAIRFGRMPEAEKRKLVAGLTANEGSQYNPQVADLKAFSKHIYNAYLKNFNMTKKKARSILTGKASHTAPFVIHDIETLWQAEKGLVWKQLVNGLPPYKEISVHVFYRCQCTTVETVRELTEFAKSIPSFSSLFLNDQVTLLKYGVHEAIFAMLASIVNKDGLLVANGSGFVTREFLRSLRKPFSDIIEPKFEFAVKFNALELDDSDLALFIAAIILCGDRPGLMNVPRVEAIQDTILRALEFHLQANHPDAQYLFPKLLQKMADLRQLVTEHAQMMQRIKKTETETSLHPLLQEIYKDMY
Procedure, shortened: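 Titration series tested in agonist mode on beta-lactamase reporter cells; 18 hrs at 37 C after a 5 hr pre-incubation. Readout: CCF4 fluorescence, 2 hrs RT. Hill equation gives EC50 and maximal response.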

[3] = qHTS assay for small molecule antagonists of peroxisome proliferator-activated receptor delta signaling (AID 588535; active means well fitted inhibition curve with a large enough effect in the signal ratio, with a control signal flat, not every such curve was filed as active; the % refers to the signal ratio;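 on max response: cells co-treated with a PPAR-delta agonist as stimulator during compound exposure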); settings: HEK293T PPARd-UAS-bla, beta-lactamase FRET ratio, 18 h; 460 nm channel
Procedure, shortened: (§1)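 Compounds tested in titration on PPAR-delta-UAS-bla HEK293T cells grown in charcoal/dextran-stripped serum (2%); beta-lactamase activity read via CCF4 emission at 460 and 530 nm.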

[4] = target: Peroxisome proliferator-activated receptor delta (Homo sapiens) (UniProt Q03181); assay: as above
Procedure, shortened: as §1

[5] = target: Peroxisome proliferator-activated receptor gamma (Homo sapiens) (UniProt P37231); assay: qHTS assay for small molecule antagonists of peroxisome proliferator-activated receptor gamma signaling (AID 588537; active means well fitted inhibition curve with a large enough effect in the signal ratio, with a control signal flat, not every such curve was filed as active; the % refers to the signal ratio;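 further: reporter cells co-stimulated with 50 nM rosiglitazone agonist during compound treatment; % of control where 0% means no effect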)
Peroxisome proliferator-activated receptor gamma (Homo sapiens), sequence (P37231 whole entry, looked up): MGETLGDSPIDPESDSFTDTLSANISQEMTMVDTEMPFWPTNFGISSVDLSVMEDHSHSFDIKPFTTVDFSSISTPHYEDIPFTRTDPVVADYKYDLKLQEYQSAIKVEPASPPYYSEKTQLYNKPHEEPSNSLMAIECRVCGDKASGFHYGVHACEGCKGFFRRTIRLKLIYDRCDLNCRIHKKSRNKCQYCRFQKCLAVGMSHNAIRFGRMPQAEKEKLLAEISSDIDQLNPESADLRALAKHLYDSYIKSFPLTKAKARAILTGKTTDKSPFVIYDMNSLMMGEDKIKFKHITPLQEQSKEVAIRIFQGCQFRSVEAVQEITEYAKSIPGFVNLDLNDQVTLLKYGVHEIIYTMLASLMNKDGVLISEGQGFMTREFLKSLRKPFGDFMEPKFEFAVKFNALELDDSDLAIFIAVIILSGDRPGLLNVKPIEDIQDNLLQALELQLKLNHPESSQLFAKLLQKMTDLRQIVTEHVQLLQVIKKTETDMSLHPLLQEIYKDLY
Procedure, shortened: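 HEK293 cells, PPAR-gamma-UAS-bla, 3000/well. Pre-incubation 6-6.5 h, 37 C. Compound titration with rosiglitazone 50 nM final, 16 h. CCF4 dye, 2 h RT, dual-emission fluorescence.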

[6] = target: Vitamin D3 receptor (Homo sapiens) (UniProt P11473); assay: qHTS assay for small molecule antagonists of vitamin D receptor signaling (AID 588541);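 further: receptor activated by calcitriol during compound treatment; series mostly up to about 77 µM; on the % scale 0 is the no-effect control and ±100 the full control effect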
Vitamin D3 receptor (Homo sapiens), sequence (P11473 whole entry, looked up): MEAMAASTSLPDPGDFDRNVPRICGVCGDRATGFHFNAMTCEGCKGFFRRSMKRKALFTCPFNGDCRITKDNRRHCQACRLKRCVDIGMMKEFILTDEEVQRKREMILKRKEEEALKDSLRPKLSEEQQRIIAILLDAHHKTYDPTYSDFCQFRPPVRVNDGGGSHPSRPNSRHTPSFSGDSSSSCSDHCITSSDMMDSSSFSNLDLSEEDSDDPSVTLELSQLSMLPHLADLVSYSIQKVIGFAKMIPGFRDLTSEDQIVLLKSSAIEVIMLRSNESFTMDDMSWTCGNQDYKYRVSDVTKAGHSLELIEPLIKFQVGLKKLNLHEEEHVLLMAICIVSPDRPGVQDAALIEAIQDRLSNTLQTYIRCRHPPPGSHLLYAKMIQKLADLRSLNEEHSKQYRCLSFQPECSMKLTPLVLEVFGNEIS
Procedure, shortened: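 VDR-UAS-bla HEK293T cells (2000/well, 2% charcoal-stripped FBS) were treated with titrated compounds plus 1-alpha,25-dihydroxyvitamin D3 (50 nM or 3 nM final) for 16 h at 37 C. CCF4 beta-lactamase fluorescence was read; Hill fits gave IC50.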

[7] = qHTS assay for small molecule agonists of retinoid X receptor alpha signaling (AID 588544); settings: HEK293T RXRa-UAS-bla, beta-lactamase reporter, 18 h; 530 nm emission;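 on activation: 0% = DMSO basal wells and 100% = reference agonist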
[8] = target: Retinoic acid receptor RXR-alpha (Homo sapiens) (UniProt P19793); assay: as above
Retinoic acid receptor RXR-alpha (Homo sapiens), sequence (P19793 whole entry, looked up): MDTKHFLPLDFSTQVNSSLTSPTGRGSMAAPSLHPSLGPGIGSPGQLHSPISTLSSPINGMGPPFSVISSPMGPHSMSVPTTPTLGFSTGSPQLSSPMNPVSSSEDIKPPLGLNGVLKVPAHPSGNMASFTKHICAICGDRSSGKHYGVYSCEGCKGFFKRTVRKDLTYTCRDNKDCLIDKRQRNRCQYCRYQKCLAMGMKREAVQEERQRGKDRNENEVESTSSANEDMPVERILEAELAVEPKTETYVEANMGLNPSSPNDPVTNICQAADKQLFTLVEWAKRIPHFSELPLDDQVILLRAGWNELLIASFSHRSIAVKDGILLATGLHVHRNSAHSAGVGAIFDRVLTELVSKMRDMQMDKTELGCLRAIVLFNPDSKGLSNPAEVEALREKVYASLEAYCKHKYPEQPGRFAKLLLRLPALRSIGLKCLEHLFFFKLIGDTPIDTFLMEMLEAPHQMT

[9] = target: Thyroid hormone receptor beta (Homo sapiens) (UniProt P10828); assay: qHTS assay for small molecule agonists of thyroid hormone receptor beta signaling (AID 588545);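 further: 0% = DMSO only and 100% = 10 nM T3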
Thyroid hormone receptor beta (Homo sapiens), sequence (P10828 whole entry, looked up): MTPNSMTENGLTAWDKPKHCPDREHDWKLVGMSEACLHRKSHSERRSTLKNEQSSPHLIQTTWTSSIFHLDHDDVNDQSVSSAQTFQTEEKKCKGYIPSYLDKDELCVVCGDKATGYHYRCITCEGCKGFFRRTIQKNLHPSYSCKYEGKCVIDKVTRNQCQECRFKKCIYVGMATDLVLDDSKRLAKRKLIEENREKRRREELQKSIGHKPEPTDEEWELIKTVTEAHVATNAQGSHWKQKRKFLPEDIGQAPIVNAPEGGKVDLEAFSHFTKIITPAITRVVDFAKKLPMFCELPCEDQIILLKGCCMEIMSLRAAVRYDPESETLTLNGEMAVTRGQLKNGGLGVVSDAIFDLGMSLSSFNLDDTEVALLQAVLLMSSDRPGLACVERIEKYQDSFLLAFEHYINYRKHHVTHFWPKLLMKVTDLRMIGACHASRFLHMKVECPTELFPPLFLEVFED
Procedure, shortened: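 TR-UAS-bla-GripTite HEK 293 cells in medium with 2% charcoal/dextran FBS, 0.1 mM NEAA and 1 mM sodium pyruvate were treated with titrated compounds for 18 hrs at 37 C. Beta-lactamase reporter was read with CCF4 dye (ex 405, em 460/530 nm); EC50 from Hill fits.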

[10] = qHTS assay for small molecule antagonists of retinoid X receptor alpha signaling (AID 588546; active means well fitted inhibition curve with a large enough effect in the signal ratio, with a control signal flat, not every such curve was filed as active; the % refers to the signal ratio;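 further: cells stimulated with 9-cis-retinoic acid as agonist; on the % scale 0 is the no-effect control and ±100 the full control effect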); settings: HEK293T RXRa-UAS-bla, beta-lactamase ratio, antagonist mode; measured here: W530 green channel, cytotoxicity proxy
Procedure, shortened: (§2)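 Beta-lactamase reporter inhibition, read as CCF4 fluorescence ratio (ex 405, em 460/530 nm) after 2 h at RT. HEK293T UAS-bla cells, 2500/well, were stimulated with 9-cis-RA at 500 or 100 nM final alongside test compound for 18 h at 37 C.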

[11] = target: Retinoic acid receptor RXR-alpha (Homo sapiens) (UniProt P19793); assay: as above; settings: HEK293T RXRa-UAS-bla, beta-lactamase ratio, antagonist mode
Procedure, shortened: as §2

[12] = target: Thyroid hormone receptor beta (Homo sapiens) (UniProt P10828); assay: qHTS assay for small molecule antagonists of thyroid hormone receptor beta signaling (AID 588547; active means well fitted inhibition curve with a large enough effect in the signal ratio, with a control signal flat, not every such curve was filed as active; the % refers to the signal ratio;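 further: cells stimulated with 0.4 nM T3 agonist during compound exposure; series mostly up to about 77 µM; on the % scale 0 is the no-effect control and ±100 the full control effect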); settings: TR-UAS-bla HEK293, beta-lactamase ratio, antagonist mode, 18 h
Procedure, shortened: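 TR-UAS-bla GripTite HEK293 cells in 2% charcoal/dextran FBS medium were preincubated 4 h at 37 C, given compound (0.59 nM to 92 uM) plus 0.4 nM T3 (final) for 18 h, then CCF4 for 2 h at RT; Hill fit gave IC50.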

[13] = qHTS assay for small molecule agonists of the antioxidant response element (ARE) signaling pathway (AID 651741; active means well fitted activation curve with a large enough effect in the signal ratio; the % refers to the signal ratio; further: % of control where 0% means no effect)
Procedure, shortened: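 Beta-lactamase reporter expression driven by the antioxidant response element in HepG2 cells was detected by fluorescence with LiveBLAzer B/G FRET substrate (2 h, room temperature) following 16 h compound treatment at 37 C.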

[14] = qHTS assay for small molecule activators of the p53 signaling pathway (AID 651743; active means well fitted activation curve with a large enough effect in the signal ratio, not every such curve was filed as active; the % refers to the signal ratio; further: series mostly up to about 92 µM; % of control where 0% means no effect); settings: HCT-116 p53RE-bla, beta-lactamase FRET ratio, 16 h; activation: stronger effect = higher value
Procedure, shortened: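 Here HCT-116 cells with an integrated p53-responsive beta-lactamase gene were incubated with compounds (16 hours, 37 C) after a 5-hour plating period; beta-lactamase activity was detected as fluorescence intensity via B/G FRET substrate.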

[15] = qHTS assay for small molecule activators of the nuclear factor-kappa B (NF-kB) signaling pathway (AID 651749; active means well fitted activation curve with a large enough effect in the signal ratio; the % refers to the signal ratio; further: series mostly up to about 77 µM; % of control where 0% means no effect); settings: NF-kB-bla ME-180 cells, beta-lactamase FRET ratio, 16 h; activation: stronger effect = higher value
Procedure, shortened: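 Beta-lactamase reporter expression, controlled by NF-kB response elements in ME-180 cells, was quantified fluorometrically via FRET disruption; cells at 2,000/well had been incubated with 23 nL test compound for 16 hr.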

[16] = qHTS assay for environmental chemicals that activate the Aryl hydrocarbon Receptor (AhR) signaling pathway (AID 651777; active means well fitted curve in the direction sought with a large enough effect; an effect the other way counts as inactive or inconclusive; further: % of control where 0% means no effect; nearly all actives have a fitted effect of over 15% in size); settings: 1A2-DRE human hepatoma cells, luciferase, 24 h; activation: stronger effect = higher value
Procedure, shortened: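 Concentration–response screening used 1,200 1A2-DRE cells per well, 24 hr compound exposure (37 C, 5% CO2), and One-Glo luminescence as the AhR-driven CYP1A2 reporter signal.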

[17] = qHTS assay for small molecule agonists of the antioxidant response element (ARE) signaling pathway measured by Nrf2-dependant transcriptional activity (AID 720636; active means well fitted curve in the direction sought with a large enough effect in the repeat runs; an effect the other way counts as inactive or inconclusive; further: % of control where 0% means no effect)
Procedure, shortened: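 Attachment 6 hr at 37 C, then compound versus DMSO vehicle for 16 hr in ARE-luc HepG2 cells (1% dialyzed FBS); luminescence recorded 30 min after ONE-Glo addition at room temperature.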

[18] = qHTS assay for small molecule agonists of the antioxidant response element (ARE) signaling pathway measured by Nrf2-dependant transcriptional activity - cell viability counter screen (AID 720653; active means well fitted curve in the direction sought with a large enough effect in the repeat runs; an effect the other way counts as inactive or inconclusive; further: on the % scale 0 is the no-effect control and ±100 the full control effect); settings: ARE-bla HepG2 viability, CellTiter-Glo ATP luminescence, 16 h; max response: stronger effect = lower value
Procedure, shortened: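 ARE-bla HepG2 cells (2,000/well) rested 5 hrs at 37C/5% CO2, then exposed to compounds in DMSO for 16 hrs. Viability was read in the same wells as intracellular ATP by luminescence, 30 min at room temperature after reagent addition.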

[19] = qHTS assay for cell viability of HEK293 cells (AID 743288; active means well fitted curve in the direction sought with a large enough effect; an effect the other way counts as inactive or inconclusive; further: on the % scale 0 is the no-effect control and ±100 the full control effect; nearly all actives have a fitted effect of over 50% in size); settings: ATP luminescence (CellTiter-Glo), 18 h; max response: stronger effect = lower value
Procedure, shortened: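 Steps: plate 2,000 parental HEK293 cells per well; incubate ≥5 h, 37 C; add compounds in DMSO; incubate 18 h, 37 C; add CellTiter-Glo; wait 30 min at room temperature; read luminescence.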

[20] = qHTS assay for cell viability of the p53RE-bla HCT-116 cell line (AID 743292; active means well fitted curve in the direction sought with a large enough effect; an effect the other way counts as inactive or inconclusive; further: on the % scale 0 is the no-effect control and ±100 the full control effect; nearly all actives have a fitted effect of over 55% in size)
Procedure, shortened: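 Compound-exposed HCT-116 (p53RE-bla) cells, 4,000 per well, were kept 16 h at 37 C following a 5 h preincubation. Cell number was estimated from total ATP by CellTiter-Glo luminescence read after 30 min at room temperature.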

[21] = target: Nuclear receptor subfamily 1 group I member 2 (Rattus norvegicus) (UniProt Q9R1A7); assay: qHTS assay for small molecule activators of the rat pregnane X receptor (rPXR) signaling pathway (AID 651751; call rule not given here; further: 0% is about no effect); settings: rPXR reporter cells, luciferase (One-Glo), 24 h
Nuclear receptor subfamily 1 group I member 2 (Rattus norvegicus), sequence (Q9R1A7 whole entry, looked up): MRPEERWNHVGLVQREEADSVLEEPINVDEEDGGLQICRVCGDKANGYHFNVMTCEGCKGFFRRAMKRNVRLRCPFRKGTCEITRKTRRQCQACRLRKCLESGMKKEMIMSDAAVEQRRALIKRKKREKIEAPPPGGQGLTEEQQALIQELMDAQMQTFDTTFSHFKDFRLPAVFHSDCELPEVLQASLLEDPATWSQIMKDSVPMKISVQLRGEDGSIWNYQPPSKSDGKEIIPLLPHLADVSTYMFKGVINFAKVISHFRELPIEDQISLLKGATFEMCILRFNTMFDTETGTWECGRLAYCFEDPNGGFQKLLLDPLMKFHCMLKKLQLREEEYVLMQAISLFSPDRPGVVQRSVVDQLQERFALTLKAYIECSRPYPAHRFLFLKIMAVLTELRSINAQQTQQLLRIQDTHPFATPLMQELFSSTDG

Question: Which activation [1] does the source give for `CNC(=O)O/N=C(\C)SC` here?
Answer: Its activation is -2.31% (inactive).

Question: And the outcome [2]?
Answer: The outcome was “inactive”.

Question: What about the max response [3] of the same compound?
Answer: Its max response is 24.5%.

Question: And the Potency [4]?
Answer: The Potency was “inactive”.

Question: And the Potency [5]?
Answer: The Potency was “inactive”.

Question: And the Potency [6]?
Answer: Its Potency is “inactive”.

Question: What about the max response [7] of the same compound?
Answer: Its max response is -25.7%.

Question: And the Potency [8]?
Answer: Its Potency is “inactive”.

Question: What about the Potency [9] of the same compound?
Answer: Its Potency is “inactive”.

Question: What about the max response [10] of the same compound?
Answer: The max response was -3.33%.

Question: And the max response [11]?
Answer: Its max response is 8.15% (inactive).

Question: And the activity change % (negative = inhibition) [12]?
Answer: The activity change % (negative = inhibition) was -8.81% (inactive).

Question: What about the Potency [13] of the same compound?
Answer: Its Potency is “inactive”.

Question: What about the activation [14] of the same compound?
Answer: Its activation is -0.165% (inactive).

Question: And the activation [15]?
Answer: The activation was -0.423% (inactive).

Question: What about the activation [16] of the same compound?
Answer: The activation was -1.88% (inactive).

Question: What about the Potency [17] of the same compound?
Answer: Its Potency is “inactive”.

Question: And the max response [18]?
Answer: Its max response is -4.43% (inactive).

Question: What about the max response [19] of the same compound?
Answer: The max response was -6.55% (inactive).

Question: What about the Potency [20] of the same compound?
Answer: The Potency was “inactive”.

Question: And the max response [21]?
Answer: The max response was -0.197% (inactive).

Question: With `Clc1cc(Cl)cc(Cl)c1` as the compound, how does the outcome [2] read?
Answer: Its outcome is “inactive”.
